Measured values as given in the supplement of paper PMC6555819.

What was measured:
Test in all cases: PBM binding z-score (relative to random genomic background probes); higher = stronger binding; sequences stand for … in GC…GCGATTGACAGCGTAGAATGAAGG
[1] = test system: FXR:RXRa (NR concentration 270 nM, RXRa partner concentration 90 nM)
Summary of the method: (§1)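 Ligand-free nuclear receptor dimers were applied to custom Agilent 4×180K protein-binding microarrays whose double-stranded probes carried direct-repeat seeds, single-nucleotide variants, half-site ablations and random human genomic background sequences in 34-nt variable regions. Incubation lasted 1 h. Binding z-scores were computed against the random background probes from regression-normalized fluorescence.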

[2] = test system: LXRa:RXRa (NR concentration 270 nM, RXRa partner concentration 90 nM)
Summary of the method: as §1

[3] = test system: LXRa homodimer (NR concentration 270 nM)
Summary of the method: as §1

[4] = test system: LXRb:RXRa (NR concentration 270 nM, RXRa partner concentration 90 nM)
Summary of the method: as §1

[5] = test system: LXRb homodimer (NR concentration 270 nM)
Summary of the method: as §1

[6] = test system: PPARa:RXRa (NR concentration 270 nM, RXRa partner concentration 90 nM)
Summary of the method: as §1

[7] = test system: PPARg:RXRa (NR concentration 180 nM, RXRa partner concentration 90 nM)
Summary of the method: as §1

[8] = test system: PPARg:RXRa 270nM:90nM, anti-RXR (NR concentration 270 nM, RXRa partner concentration 90 nM)
Summary of the method: as §1

[9] = test system: PPARg:RXRa 30nM:10nM, anti-RXR (NR concentration 30 nM, RXRa partner concentration 10 nM)
Summary of the method: as §1

[10] = test system: PPARg:RXRa 90nM:30nM, anti-RXR (NR concentration 90 nM, RXRa partner concentration 30 nM)
Summary of the method: as §1

[11] = test system: PPARg:RXRa DBDmut IVT, anti-RXR (DBD mutation: RXRa K156A/R161A, NR concentration 270 nM, RXRa partner concentration 90 nM)
Summary of the method: as §1

[12] = test system: PPARg:RXRa IVT, anti-PPARg (NR concentration 270 nM, RXRa partner concentration 90 nM)
Summary of the method: as §1

[13] = test system: PPARg DBDmut:RXRa IVT, anti-PPARg (DBD mutation: PPARg1 K132A/R137A, NR concentration 270 nM, RXRa partner concentration 90 nM)
Summary of the method: as §1

[14] = test system: PPARg DBDmut IVT, anti-PPARg (DBD mutation: PPARg1 K132A/R137A, NR concentration 270 nM)
Summary of the method: as §1

[15] = test system: PPARg homodimer (NR concentration 180 nM)
Summary of the method: as §1

[16] = test system: PXR:RXRa (NR concentration 270 nM, RXRa partner concentration 90 nM)
Summary of the method: as §1

[17] = test system: PXR homodimer (NR concentration 270 nM)
Summary of the method: as §1

[18] = test system: RARa:RXR (NR concentration 270 nM, RXRa partner concentration 90 nM)
Summary of the method: as §1

[19] = test system: RARa homodimer (NR concentration 270 nM)
Summary of the method: as §1

[20] = test system: RARb:RXRa (NR concentration 270 nM, RXRa partner concentration 90 nM)
Summary of the method: as §1

Sequence	PBM binding z-score [1]	PBM binding z-score [2]	PBM binding z-score [3]	PBM binding z-score [4]	PBM binding z-score [5]	PBM binding z-score [6]	PBM binding z-score [7]	PBM binding z-score [8]	PBM binding z-score [9]	PBM binding z-score [10]	PBM binding z-score [11]	PBM binding z-score [12]	PBM binding z-score [13]	PBM binding z-score [14]	PBM binding z-score [15]	PBM binding z-score [16]	PBM binding z-score [17]	PBM binding z-score [18]	PBM binding z-score [19]	PBM binding z-score [20]
AATACAGGGTCACTAGGCCAGCGTAGGTACGAAT	6.02	4.76	0.904	3.93	0.853	5.62	7.64	6.28	3.54	5.52	4.14	5.63	1.74	1	1.64	3.02	0.293	3.54	0.674	4.17
GTACCAAGGTGAATAGGTCGTTGCTGAGTAGGCG	0.799	0.799	-0.43	0.493	-0.623	2.23	1.21	1.71	-0.00379	1.18	1.82	2.55	-0.221	0.00615	0.964	0.496	-0.427	1.55	-0.268	1.96
TGAATGAGGTTAAAGATCACGGAACGTGGCGTCG	3.68	2.87	-0.664	2.2	0.233	5.33	7.54	7.16	6.14	7.59	2.31	3.53	0.896	0.358	0.7	2.94	-0.299	4.67	0.0716	2.18
TGAATGAGGTTATAAGATTAGGGAACGTTGCAAA	1.34	1.39	0.076	1.21	-0.0904	2.29	1.15	1.55	1.09	1.51	1.08	1.82	0.868	0.168	0.438	0.788	0.176	1.31	0.154	1.15
GTACCAAGGGGAATAGGTCGTTGATGAGTAGGCG	-0.0504	0.00136	-0.0435	0.269	-0.418	1.3	0.915	1.15	0.0532	0.835	-0.45	0.704	-0.174	-0.377	0.85	0.0913	0.00696	0.389	0.37	0.516
CCTATTGGTTGACCATAAGGGCAACCGAAGCTCG	0.484	-0.0111	-0.255	0.153	-0.527	0.421	0.215	0.235	-0.263	-0.214	-1.11	0.135	-0.489	-1.22	0.0166	0.326	-0.293	0.774	-0.166	1.26
GGAACGAGGGCATTCCAGTTGATAGCATGGCGAT	1.15	1.43	-0.298	0.454	-0.264	1.42	0.909	0.848	-0.214	0.301	3.02	2.32	0.37	-0.74	0.527	2.19	0.706	0.917	-0.491	1.81
ATCTCTATGTAAAGTTCAGTGAAAGATCGATAGA	0.881	1.72	1.66	1.17	0.525	1.87	2.59	3.76	2.03	3.82	-0.231	0.863	0.912	1.04	1.11	1.92	2.03	1.18	1.46	2.55
GCATATAGGTAAGACAAGGTGAAAGTCCGATTGT	0.406	-0.0572	-0.498	-0.135	-0.674	1.06	0.917	0.84	0.112	0.746	3.48	2.15	0.16	0.225	0.496	0.219	-0.205	1.44	-0.191	0.391
CCTCGGAGGACAGAAGGTCTGAGCTGTCCGCTTT	-0.434	-0.47	-0.775	-1.15	-1.31	-0.68	-0.853	-0.655	-1.15	-1.14	0.154	-0.94	-1.16	-2.11	-0.0745	-0.674	-0.886	-0.544	-0.761	0.519
CCTACTGGGCCATCAGGTCATTAATATCAACGTT	1.02	0.82	1.3	1.37	-0.00307	2.46	2.9	3.3	0.96	3.01	4.28	5.01	0.502	0.269	2.46	1.25	0.741	1.51	0.585	1.94
GCTAGTTGGTCAGAAAAAGGTCACACACCGGTCG	2.95	3.7	3.13	3.75	0.434	4.21	1.74	3.02	0.669	2.14	0.771	2.29	-0.31	-0.0601	4.2	4.56	1.01	5.62	1.53	4.17
TCTTGTAGATCAAAGGTTAGGAAAGCCGAAGCCT	1.26	1.45	-0.217	1.24	-0.196	4.06	7.63	7.57	7.89	9.05	2.13	3.42	0.503	0.103	1.92	1.04	-0.482	2.02	0.262	1.4
CCTGGTTGGTCAGGAGGTCACACACCGGATATGA	3.43	3.17	1.62	3.13	0.647	3.89	2.6	3.31	0.453	1.96	-0.199	2.62	-0.128	-0.135	2.95	3.98	0.67	4.45	1.25	3.44
TTTGCTAGGTCAGTTGGTCAGCTAACGAGCTGCC	1.15	1.41	0.52	0.404	0.521	1.54	1.1	1.77	-0.172	1.34	3.23	3.87	-0.438	-0.0692	0.648	0.0416	-0.599	0.42	-0.935	3.31
CCAGACAGGTTAGAAGGTAACTCAGCCTCGATTA	0.224	0.466	0.473	0.483	0.172	0.816	0.402	0.288	-0.236	0.116	0.311	0.0619	-0.119	-0.234	1.19	0.328	0.257	0.828	0.903	0.829
ACCGAAAGGTCGTGAGGTGAGTATACAGAAAGGC	5.42	3.86	-0.204	3.02	0.134	5.29	3.99	4.37	1.42	2.8	0.638	2.23	0.794	0.846	1.51	3.29	-0.242	4.22	0.0801	4
CAAACTAGGTCACAGAGGTCAAAGTCCGTGCGTA	7.61	6.66	7.31	6.24	2.21	6.66	10.2	8.58	6.84	8.64	8.82	9.1	2.19	1.15	5.68	6.96	11.2	7.51	3.31	5.25
GGAACGAGGGCAAGTTGACAGCAGAGTTTGATGG	0.854	0.43	-0.472	0.324	-0.45	1.69	1.15	1.35	0.346	0.686	4.05	3	-0.195	-0.654	0.481	0.693	0.641	0.4	-0.316	2.51
TCATATAGGGAAAGGTGAAAGTCGAACGATATGA	0.779	1.31	-0.25	1.43	-0.112	2.68	2.13	3.56	4.47	3.88	2.4	2.31	0.712	0.709	0.702	0.972	0.00313	1.74	0.496	1.78
ATCTCTAGGTAAAGATGGTTCAGTGAATGCAAAT	-0.0028	0.987	0.171	0.3	0.169	0.594	0.37	0.607	0.44	0.679	1.87	1.65	0.333	0.863	0.000234	0.269	0.428	0.492	0.88	-0.00416
CTTACTGGGCCACGAAAGGTCATTGATTCAGTGA	5.51	6.24	4.47	5.13	0.827	5.66	6.99	6.33	4.14	5.7	7.15	7.26	1.25	0.41	3.04	5.88	2.14	5.98	0.212	4.38
TAGCCTAGGTCATGCGGGCCAGTAGAGTGTCGGC	4.11	3.32	-0.00774	1.64	-0.216	3.58	1.91	2.64	0.154	1.57	1.93	2.8	-0.889	-0.693	0.316	1.39	-0.448	2.37	-0.56	3.75
AATACAGGGTAATCGTAGGCCAGAGTACGCACAG	0.175	1.34	-0.0914	0.309	-0.0115	0.447	1.25	0.792	0.499	0.377	2.12	2.19	0.939	0.00215	-0.0424	0.0668	0.0801	0.578	0.101	0.525
CGTCAAAGTTCAAGGTACCGTAACAGAAAGCAGC	6.16	5.65	3.11	3.48	0.91	4.61	4	4.81	1.82	3.9	0.47	1.61	0.0848	0.822	2.35	3.99	2.46	3.45	0.789	5.08
CCTCGGAGGACAACAGGAGGTCCGAGCTGCCAGA	-0.13	-0.509	-0.575	-1.1	-0.867	-0.795	-0.182	-0.921	-0.862	-0.99	-0.427	-0.95	-1.85	-2.01	-0.576	-0.914	-0.768	-0.793	-0.318	1.1
ACTAGCAGGCCAAGTTTGAGTCACTCAAACAAAG	-0.527	-0.601	-0.503	-0.529	-0.797	-0.0783	-0.147	-0.486	-0.4	-0.496	0.376	0.193	-0.678	0.262	-0.297	-0.433	-0.248	-0.0649	-1.17	0.293
CCTGCCAGGTCATGGTCAGCTAATCTACAGTATG	3.97	3.04	-0.0461	2.28	-0.151	3.94	2.04	2.5	0.448	1.27	2.15	2.35	-0.561	-0.338	1.2	2.16	0.231	2.61	-0.0161	3.78
CAAACTAGGTCACAGAGGTCAAAATCCGTGCGTA	7.3	6.21	6.61	6.41	2.18	6.58	10	7.86	6.44	7.9	8.53	9.12	3.39	4.84	4.55	6.48	10.3	6.58	2.93	5.11
